# About 31,000 (8.9%) of roughly 350,000 compounds were called active. Roughly 15% stayed inconclusive and do not appear here. The list comes from a sample in which actives are over-represented; it also holds similar structures and randomly drawn compounds. Entries that show only a call come without a potency. Values without a mark were called inactive. Calls follow the shape of the dose curve; as a rule, active = well fitted inhibition curve with a large enough effect; inconclusive = small, poorly fitted or top-dose-only effect; inactive = no such curve, though single readings can be large or run the other way.
# Biological target: Histone-lysine N-methyltransferase EHMT2 (Homo sapiens) (UniProt Q96KQ7)
# Sequence (Q96KQ7 913-1193 limits assumed): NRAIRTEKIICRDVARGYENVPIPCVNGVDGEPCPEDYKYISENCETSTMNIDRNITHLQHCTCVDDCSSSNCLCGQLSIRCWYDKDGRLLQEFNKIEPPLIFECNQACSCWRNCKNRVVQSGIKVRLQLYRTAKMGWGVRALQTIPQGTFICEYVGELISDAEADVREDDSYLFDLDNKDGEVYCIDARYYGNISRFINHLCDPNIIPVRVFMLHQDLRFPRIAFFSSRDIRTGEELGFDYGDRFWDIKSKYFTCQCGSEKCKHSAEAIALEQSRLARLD
# Assay: qHTS Assay for Inhibitors of Histone Lysine Methyltransferase G9a; also: nearly all actives have a fitted effect of over 75% in size
# Conditions: G9a H3K9 monomethylation, AlphaScreen, 2 h; series mostly up to 59 µM
# Procedure, shortened: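 G9a (20 nM) preincubated 15 min RT with compounds, then 500 nM biotinylated H3K9 peptide and 20 uM SAM added; 2 h RT reaction. Monomethyl-H3K9 product detected by AlphaScreen with anti-H3K9me1 antibody, streptavidin donor and anti-rabbit IgG acceptor beads.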
# Potency is read from the fitted curve at half-maximal effect.
SMILES,"activity, negative = inhibition",Potency
CC(=O)c1ccc2c(c1)c1ccccc1n2CC(C)C,85.8% [at 102 µM],
Cc1ccc(-c2nn(-c3ccc(F)cc3)cc2C(=O)NCC(c2cccs2)N2CCOCC2)cc1 (stereo not given),,inactive
CCCn1nc(C(=O)NNC(=O)CCOc2ccccc2OCC)c2ccccc2c1=O,,inactive
COc1ccc(Nc2nnc(C)c3ccccc23)cc1,,inactive
COc1ccc(COC(=O)c2ccc(Cl)c(S(=O)(=O)N3CCOCC3)c2)cc1F,18.9% [at 102 µM],
CC1CN(C(=S)SCC(=O)c2ccccc2)CC(C)O1 (stereo not given),,1.78 µM (active)
COC(=O)C1CCN(C(=O)c2cc(=O)[nH]c3ccccc23)CC1,0.366% [at 102 µM],
CCC(=O)N1CCc2cc(Br)cc(S(=O)(=O)CCC(=O)NCCc3ccc(OC)c(OC)c3)c21,,inactive
CCc1ccc(C(=O)COC(=O)c2ccco2)cc1,,inactive
O=C(NCc1ccco1)c1sc2cccc(F)c2c1Cl,,8.91 µM (active)
CC(C)CCNC(=O)CSc1nc2ccccc2nc1Cc1ccc(Cl)cc1,,inactive
CCOCCCNC(=O)C(NC(=O)Cc1c[nH]c2ccccc12)c1ccc(OC)cc1 (stereo not given),,inactive
CCOC(=O)c1ccc(NC(=O)c2nc(SCc3ccc(F)cc3)ncc2Cl)cc1,,inactive
NC(=O)C1CCN(C(=O)c2cccc(NC(=O)c3nsc4ccccc34)c2)CC1,,inactive
CCC(CC)C(=O)N1CCN(c2cccc(C)c2C)CC1,,inactive
CCCNC(=O)c1c(N)n(-c2ccc(S(N)(=O)=O)cc2)c2nc3ccccc3nc12,,50.1 µM (active)
CCOc1cc(/C=N/NC(=O)c2cc(-c3ccccc3)nc3ccccc23)ccc1O,,inactive
CC(=O)c1ccc(NC(=O)C2CCN(S(=O)(=O)c3c(C)noc3/C=C/c3ccc(C)cc3)CC2)cc1,,inactive
COc1ccccc1Nc1c2c(nc3ccc(NC(=O)/C=C/c4cc(OC)c(OC)c(OC)c4)cc13)CCCC2,,14.1 µM (active)
CCOC(=O)C1=C(c2ccc(OC)cc2)C(=O)c2ccccc2C1=O,,31.6 µM (active)

SMILES,"activity, negative = inhibition",Potency
O=C(O)C(c1ccccc1)N1C(=O)/C(=C\c2ccc(-c3cccc(Cl)c3)o2)SC1=S (stereo not given),,39.8 µM (active)
O=C1OC(C(=O)Nc2cccc(Br)c2)Cc2ccccc21 (stereo not given),,inactive
COc1ccc2oc(=O)c(C(=O)N3CCN(c4ccccc4F)CC3)cc2c1,21.4% [at 12.7 µM],
O=C(Cc1ccccc1)NNC(=O)C1CCN(c2ncccn2)CC1,2.95% [at 102 µM],
O=C(c1cc2ccccc2o1)N1CCN(S(=O)(=O)c2ccc(Cl)s2)CC1,0.973% [at 2.33 µM],
Cc1cc(Cl)ccc1OCCCC(=O)Nc1cccc(-n2cnnn2)c1,-4.08% [at 102 µM],
COc1cc([N+](=O)[O-])ccc1NC(=S)N1CCN(c2ccccn2)CC1,,44.7 µM (active)
C/C=C/c1ccc(OCCCCN2CCC(C)CC2)c(OC)c1,,inactive
C=CCN1C(=O)c2ccc(C(=O)N3CCC(C(=O)OCC)CC3)cc2C1=O,,inactive
N#Cc1cnn2cc(CCN3CCOCC3)c(-c3ccc(F)cc3)nc12,,inactive
COc1ccc(NC(=S)NCCN2CCC(C)CC2)cc1,,inactive
CCOC(=O)c1ccc(NC(=O)Cn2cc(S(=O)(=O)Cc3ccccc3F)c3ccccc32)cc1,,inactive
COc1ccc(-c2cn3c(C)c(C(=O)Nc4cc(C)cc(C)c4)sc3n2)cc1,,inactive
CC/C(=N\NC(=O)c1c(C)nc2ccccn12)c1ccc(Cl)cc1,,inactive
CCn1c(CNS(=O)(=O)c2ccc(Cl)cc2)n[nH]c1=S,,28.2 µM (active)
Cc1cc(C)cc(OCC(=O)NC(C)c2ccccc2)c1 (stereo not given),,79.4 µM (active)
CC(Oc1cc2oc(=O)c3c(c2cc1Cl)CCCC3)C(=O)NCc1ccncc1 (stereo not given),,inactive
Cc1cccc(N2CCN(c3c(CN4CCCC4)c(=O)oc4ccccc34)CC2)c1C,,inactive
Cn1c2ccccc2c2cc(/C=C(\NC(=O)c3ccccc3)C(=O)NCC(=O)O)ccc21,,50.1 µM (active)
O=C(O)c1ccccc1C(=O)Nc1ccccc1[N+](=O)[O-],-29.3% [at 102 µM],

SMILES,"activity, negative = inhibition",Potency
COc1ccc(CNc2nc(-c3ccccc3)nn2C(=O)c2ccccc2OC)cc1,,inactive
O=C(Nc1ccc(Br)cc1)c1cc2nc(-c3ccccc3)cc(-c3ccccc3)n2n1,,inactive
Cc1nnc(NC(=O)C(c2ccccc2)c2ccccc2)s1,,inactive
O=C(NC1CC(=O)N(c2ccccc2)C1)c1ccco1 (stereo not given),,inactive
CC(=O)N1CCSc2ccc(S(=O)(=O)N3CCC(C)CC3)cc21,,inactive
Cc1ccc(S(=O)(=O)N(Cc2nc(-c3ccc(Cl)cc3)no2)C2CCCCC2)cc1,,inactive
CCN(C(=O)CSc1nnc(-c2ccc(OC(F)F)cc2)n1N)C1CCS(=O)(=O)C1 (stereo not given),,inactive
Cc1ccc(-c2cc(C(=O)NC3CCN(Cc4ccccc4)CC3)c3ccccc3n2)cc1,,inactive
O=C(CCNC(=O)c1ccc(Br)cc1)NCC(c1ccco1)N1CCCCC1 (stereo not given),19.9% [at 12.7 µM],
CCOc1cc(-c2nnc(SCC(=O)NC3CCCCC3)nc2-c2ccc(OC)c(OCC)c2)ccc1OC,,8.91 µM (active)
O=c1cc(-c2ccccc2)[nH]c2cc(F)ccc12,,inactive
CCc1nn(CCCC(=O)NCc2ccc(C)cc2)c(=O)c2cc3occc3n12,,inactive
CCC(=O)N1CCc2cc(S(=O)(=O)NC(C(=O)Nc3ccc(C(C)=O)cc3)C(C)C)ccc21 (stereo not given),,inactive
COc1ccc(NC(=O)C(=O)NCc2ccco2)cc1,,inactive
O=C(Nc1nc2cc3c(cc2s1)OCCO3)c1cccc(S(=O)(=O)N2CCOCC2)c1,,inactive
COc1ccc(C2C(C(C)=O)=C(O)C(=O)N2Cc2cccnc2)cc1 (stereo not given),,20 µM (active)
O=C(CCCCn1c(=O)c2ccccc2n(CC(=O)Nc2cccc(C(F)(F)F)c2)c1=O)NCc1ccc2c(c1)OCO2,,inactive
CSc1ccccc1OCc1cc(C(=O)N(C)CCc2c(C)n[nH]c2C)no1,43.1% [at 0.0925 µM],
CCOC(=O)c1cc2c(=O)n3ccccc3nc2n(CC2CCCO2)c1=NC(=O)c1ccccc1F (stereo not given),,inactive
O=C(CSC1=NS(=O)(=O)c2cc(F)ccc2N1)Nc1ccccc1F,,inactive

# From PubChem BioAssay AID504332 (National Center for Advancing Translational Sciences (NCATS), 2011)
